Data reported in the supplement of paper PMC10981050.
“And” between values parts separate entries of the source, which are not always exact repeats. Equal entries are not always repeated. Structures can show the parent of a compound that is named as a salt.

Legend:
Assay in all cases: cell viability relative to vehicle control; higher = less cytotoxic
Conditions in all cases: 10 µM
[1] = test system: K562
Method in brief: (§1)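 Four leukaemia lines, as CRISPR-edited mutant clones and isogenic wild-type clones, were tested against Selleck bioactive, kinase and epigenetic probe libraries after removal of identity-inconsistent compounds. Cells were exposed to a single 10 µM dose for 48 h, and CellTiter-Glo luminescence was then read. Viability was calculated relative to the on-plate vehicle control.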

[2] = test system: MARIMO
Method in brief: as §1

[3] = test system: MOLM14
Method in brief: as §1

[4] = test system: OCI-AML2
Method in brief: as §1

| Compound | cell viability ([1]; SRSF2 genotype: SRSF2 P95H/wt) | cell viability ([1]; SRSF2 genotype: SRSF2 wt/wt) [%] | cell viability ([2]; SRSF2 genotype: SRSF2 P95H/wt) [%] | cell viability ([2]; SRSF2 genotype: SRSF2 wt/wt) [%] | cell viability ([3]; SRSF2 genotype: SRSF2 P95H/wt) [%] | cell viability ([3]; SRSF2 genotype: SRSF2 wt/wt) [%] | cell viability ([4]; SRSF2 genotype: P95H/wt) [%] | cell viability ([4]; SRSF2 genotype: wt/wt) [%] |
| --- | --- | --- | --- | --- | --- | --- | --- | --- |
| Cc1cccc(-c2nn3c(c2-c2ccnc4ccc(C(N)=O)cc24)CCC3)n1 | 102% and 98% | 99.2 | 104 | 103 | 99.7 | 96.1 | 108 | 108 |
| COc1cc(CCc2cc(NC(=O)c3ccc(N4CC(C)NC(C)C4)cc3)n[nH]2)cc(OC)c1 (stereo not given) | 68.8% and 79.7% | 59.6 | 46 | 42.1 | 14.4 | 21.5 | 8.06 | 17.9 |
| C[C@H](CC[C@@]1(O)O[C@H]2C[C@H]3[C@@H]4CC=C5C[C@@H](O[C@@H]6O[C@H](CO)[C@@H](O[C@@H]7O[C@@H](C)[C@H](O)[C@@H](O)[C@H]7O)[C@H](O)[C@H]6O[C@@H]6O[C@@H](C)[C@H](O)[C@@H](O)[C@H]6O)CC[C@]5(C)[C@H]4CC[C@]3(C)[C@H]2[C@@H]1C)CO[C@@H]1O[C@H](CO)[C@@H](O)[C@H](O)[C@H]1O [Protodioscin] | 0.86% and 0.6% | 3.02 | 0.64 | 0.77 | 0.49 | 0.55 | 0.74 | 0.5 |
| COc1ccc2cc1Oc1ccc(cc1)C[C@H]1c3c(cc4c(c3Oc3cc5c(cc3OC)CCN(C)[C@@H]5C2)OCO4)CCN1C [Cepharanthine] | 5.44% and 5.78% | 3.74 | 57.9 | 50.3 | 25.4 | 26.7 | 0.56 | 8.53 |
| COc1cc(C(=O)NS(=O)(=O)c2ccccc2C)ccc1Cc1cn(C)c2ccc(NC(=O)OC3CCCC3)cc12 [Zafirlukast (Accolate)] | 97.3% and 96.5% | 92.8 | 96 | 110 | 94.3 | 97 | 94.4 | 104 |
| COC(=O)C1(C)CCC2(C(=O)O)CCC3(C)C(=CCC4C5(C)CC(O)C(O)C(C)(CO)C5CCC43C)C2C1 (stereo not given) [Phytolaccagenin] | 108% | 113 | 111 | 103 | 111 | 111 | 105 | 98.5 |
| CC(C(=O)O)c1ccc(C(=O)c2cccs2)cc1 (stereo not given) [Suprofen (Profenal)] | 107% and 103% | 93.2 | 94.7 | 110 | 98.9 | 99.9 | 88.8 | 94.2 |
| C#C[C@]1(O)CC[C@H]2[C@@H]3CCC4=CC(=O)CC[C@@H]4[C@H]3CC[C@@]21C [Norethindrone (Norethisterone)] | 103% and 101% | 100 | 101 | 116 | 98.3 | 106 | 107 | 111 |
| CS(=O)(=O)OCCCCOS(C)(=O)=O [Busulfan (Myleran, Busulfex)] | 103% and 108% | 98.6 | 99.6 | 107 | 102 | 106 | 88.6 | 102 |
| CCc1cccc(CC)c1NC(=O)N1Cc2[nH]nc(NC(=O)c3ccc(N4CCN(C)CC4)cc3)c2C1 | 29.9% and 41.4% | 25.5 | 69.2 | 70.3 | 19.8 | 13.4 | 12.8 | 23.3 |
| CC[C@@H]([C@H](C)O)n1ncn(-c2ccc(N3CCN(c4ccc(OC[C@@H]5CO[C@@](Cn6cncn6)(c6ccc(F)cc6F)C5)cc4)CC3)cc2)c1=O [Posaconazole] | 55.7% and 75.6% | 87 | 55.6 | 59 | 62.2 | 85.5 | 18.1 | 23.9 |
| Nc1c(Br)cc(Br)cc1CN[C@H]1CC[C@H](O)CC1 [Ambroxol HCl] | 103% and 109% | 105 | 106 | 102 | 101 | 107 | 104 | 101 |
| CCCSc1nc(N[C@@H]2C[C@H]2c2ccc(F)c(F)c2)c2nnn([C@@H]3C[C@H](OCCO)[C@@H](O)[C@H]3O)c2n1 [Ticagrelor] | 77.4% and 77.6% | 70.3 | 86.9 | 86.5 | 74.5 | 85.9 | 71.5 | 70 |
| C/C=C(/C)C(=O)O[C@H]1Cc2cc3ccc(=O)oc3cc2OC1(C)C [Decursinol angelate] | 83.2% and 91.7% | 81.8 | 75 | 82.4 | 83.1 | 89.4 | 71.1 | 77.8 |
| N=C(N)NC(=O)c1nc(Cl)c(N)nc1N [Amiloride HCl] | 88.4% and 98.5% | 92.9 | 99.3 | 96.2 | 72.8 | 86.7 | 85.8 | 84.7 |
| Cc1nnc(NS(=O)(=O)c2ccc(N)cc2)s1 [Sulfamethizole (Proklar)] | 109% and 97.9% | 104 | 107 | 106 | 100 | 107 | 108 | 111 |
| Cc1ccc(C(=O)Cn2c3c(sc2=N)CCCC3)cc1 | 88.9% and 94.2% | 91.3 | 81.4 | 93.8 | 84 | 96.9 | 83.9 | 92.3 |
| O=C1c2c(O)ccc(O)c2C(=O)c2c(NCCNCCO)ccc(NCCNCCO)c21 [Mitoxantrone 2HCl] | 3.59% and 6.17% | 3.76 | 4.5 | 1.79 | 0.19 | 0.15 | 0.48 | 7.36 |
| OCc1c[nH]c2ccccc12 [Indole-3-carbinol] | 102% and 107% | 99.8 | 105 | 113 | 95.1 | 104 | 105 | 106 |
| c1ccc(NCc2ccc(CNc3ccccn3)cc2)nc1 | 91.8% and 94.5% | 85 | 89 | 91.9 | 87.2 | 92.9 | 78.6 | 84.2 |

| Compound | cell viability ([1]; SRSF2 genotype: SRSF2 P95H/wt) | cell viability ([1]; SRSF2 genotype: SRSF2 wt/wt) [%] | cell viability ([2]; SRSF2 genotype: SRSF2 P95H/wt) [%] | cell viability ([2]; SRSF2 genotype: SRSF2 wt/wt) [%] | cell viability ([3]; SRSF2 genotype: SRSF2 P95H/wt) [%] | cell viability ([3]; SRSF2 genotype: SRSF2 wt/wt) [%] | cell viability ([4]; SRSF2 genotype: P95H/wt) [%] | cell viability ([4]; SRSF2 genotype: wt/wt) [%] |
| --- | --- | --- | --- | --- | --- | --- | --- | --- |
| Nc1nc(N)nc(-c2cc(Cl)ccc2Cl)n1 [Irsogladine] | 95.2% and 105% | 97.1 | 102 | 113 | 101 | 103 | 108 | 101 |
| CO[C@]1(CC[C@@H](C)CO[C@@H]2O[C@H](CO)[C@@H](O)[C@H](O)[C@H]2O)O[C@H]2C[C@H]3[C@@H]4CC=C5C[C@@H](O[C@@H]6O[C@H](CO)[C@@H](O[C@@H]7O[C@@H](C)[C@H](O)[C@@H](O)[C@H]7O)[C@H](O)[C@H]6O[C@@H]6O[C@@H](C)[C@H](O)[C@@H](O)[C@H]6O)CC[C@]5(C)[C@H]4CC[C@]3(C)[C@H]2[C@@H]1C [Methylprotodioscin] | 0.68% and 0.5% | 1.3 | 0.54 | 0.79 | 0.52 | 0.56 | 0.5 | 0.54 |
| CC1CCC2(OC1)OC1CC3C4CCC5CC(OC6OC(CO)C(O)C(O)C6OC6OC(CO)C(O)C(O)C6O)CCC5(C)C4CCC3(C)C1C2C (stereo not given) [Timosaponin A3] | 7.72% and 10% | 28.3 | 3.39 | 3.93 | 1.66 | 0.73 | 0.43 | 0.73 |
| COc1ccc(S(=O)(=O)Nc2cccnc2Nc2ccc(O)cc2)cc1 | 16.4% and 39.8% | 36.7 | 7.19 | 9.01 | 16.8 | 5.56 | 9.51 | 11.2 |
| CCC(CC)(NC(=O)C(C)C)C(=O)N[C@@H](CCCN=C(N)N)C(=O)NC1(C(=O)NC(c2ccc(F)cc2)c2ccc(F)cc2)CCCC1 | 98.6% and 103% | 106 | 93.8 | 98.3 | 93.4 | 99.3 | 97.9 | 108 |
| C=CC[C@@H]1/C=C(\C)C[C@H](C)C[C@H](OC)[C@H]2O[C@@](O)(C(=O)C(=O)N3CCCC[C@H]3C(=O)O[C@H](/C(C)=C/[C@@H]3CC[C@@H](O)[C@H](OC)C3)[C@H](C)[C@@H](O)CC1=O)[C@H](C)C[C@@H]2OC [Tacrolimus (FK506)] | 90.3% and 93.4% | 84.9 | 94.3 | 97.2 | 92.2 | 96.3 | 91.4 | 98.2 |
| O=C(O)P(=O)(O)O [Foscarnet Sodium] | 106% and 108% | 107 | 101 | 108 | 101 | 109 | 112 | 95.6 |
| CC(=O)OCC(=O)NCCCOc1cccc(CN2CCCCC2)c1 [Roxatidine acetate HCl] | 102% and 97.3% | 96.1 | 93.7 | 103 | 101 | 101 | 92 | 94.8 |
| C/C1=C\CC[C@]23O[C@H]2[C@@H](OC3=O)c2c(C)coc2C1 [Linderane] | 109% and 104% | 112 | 104 | 99.6 | 117 | 108 | 103 | 101 |
| CC(C)(Sc1cc(C(C)(C)C)c(O)c(C(C)(C)C)c1)Sc1cc(C(C)(C)C)c(O)c(C(C)(C)C)c1 [Probucol] | 98.5% and 99.2% | 102 | 99.7 | 105 | 102 | 105 | 105 | 103 |
| CCOC(=O)C1=C(N)Oc2ccc(Br)cc2C1C(C#N)C(=O)OCC (stereo not given) | 84.9% and 89.9% | 86.5 | 65.6 | 56 | 48.6 | 74.9 | 67.4 | 66 |
| COc1cc(N2CCN(C)CC2)ccc1Nc1nccc(-c2cn(C)c3cnccc23)n1 | 63.7% and 63.4% | 79.2 | 41 | 39.1 | 3.24 | 1.65 | 6.46 | 11.4 |
| CC/C=C(\C(=O)N[C@@H]1C(=O)N2C(C(=O)OCOC(=O)C(C)(C)C)=C(COC(N)=O)CS[C@H]12)c1csc(N)n1 [Cefcapene Pivoxil Hydrochloride] | 101% and 102% | 109 | 93.2 | 103 | 97.3 | 105 | 114 | 106 |
| COc1cc2ncnc(Sc3nnc(C)s3)c2cc1OC | 52.4% and 59.1% | 73.6 | 42 | 42.1 | 5.68 | 3.57 | 3.76 | 16.7 |
| CCCC(CCC)C(=O)O [Valproic acid] | 95.5% and 98.3% | 106 | 103 | 100 | 102 | 102 | 102 | 95.7 |
| OC(CNCC(O)C1CCc2cc(F)ccc2O1)C1CCc2cc(F)ccc2O1 (stereo not given) [Nebivolol HCl] | 61.4% and 73% | 80.7 | 60.4 | 60.5 | 58.6 | 62.5 | 50.6 | 61.5 |
| COC(=O)C1=C(C)NC(C)=C(C(=O)OCC(C)C)C1c1ccccc1[N+](=O)[O-] (stereo not given) [Nisoldipine] | 80.1% and 83.8% | 80.3 | 56.3 | 58.6 | 41.7 | 34.7 | 41.2 | 55.3 |
| Cc1onc(-c2c(Cl)cccc2Cl)c1C(=O)N[C@@H]1C(=O)N2[C@@H]1SC(C)(C)[C@@H]2C(=O)O [Dicloxacillin Sodium] | 99.5% and 95% | 101 | 101 | 103 | 98.7 | 98.3 | 93 | 109 |
| CC(=O)Nc1nc(-c2cccc(NS(=O)(=O)c3cccc4c(N(C)C)cccc34)c2)cs1 | 61.8% and 63.7% | 62 | 58.7 | 43.8 | 62.4 | 66.6 | 33.3 | 40.5 |
| CC(C)=CCOc1ccc(/C=C/C(=O)c2ccc(OCC=C(C)C)cc2OCC(=O)O)cc1 [Sofalcone] | 100% and 101% | 107 | 105 | 101 | 84.9 | 94.5 | 106 | 118 |
